Results published in publication PMC5540273 (PLoS ONE, 2017).

Tests used:
Settings in all cases: concentration: 1 μM, replicates: in singlicate; n = 1
MERTK = system: MERTK
MET = system: MET
MINK = system: T1, MINK
T1 construct: gene MINK1

MKK7 = system: MKK7
MKNK1 = system: MKNK1
MKNK2 = system: MKNK2
MLCK = system: T2, MLCK
T2 construct: gene MYLK3

MLK1 = system: T3, MLK1
T3 construct: gene MAP3K9

MLK2 = system: MLK2
MLK3 = system: MLK3
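Also: KINOMEscan kinase panel screen.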

Nc1nc(-c2ccccn2)c(-c2ccnc3ccccc23)s1 [GW548057]
%Inh (MERTK): 2%
%Inh (MET): 0%
%Inh (MINK): 56%
%Inh (MKK7): 14%
%Inh (MKNK1): 1%
%Inh (MKNK2): 0%
%Inh (MLCK): 0%
%Inh (MLK1): 0%
%Inh (MLK2): 0%
%Inh (MLK3): 0%

Cl.Cn1ccc(-c2cccc(Nc3ccnc4cc(-c5nccs5)ccc34)c2)n1 [GW525701]
%Inh (MERTK): 23%
%Inh (MET): 0%
%Inh (MINK): 54%
%Inh (MKK7): 0%
%Inh (MKNK1): 7%
%Inh (MKNK2): 1%
%Inh (MLCK): 14%
%Inh (MLK1): 0%
%Inh (MLK2): 0%
%Inh (MLK3): 0%

Clc1cc(Nc2ncnc3cc[nH]c23)ccc1OCc1ccccn1
%Inh (MERTK): 0%
%Inh (MET): 4%
%Inh (MINK): 33%
%Inh (MKK7): 5%
%Inh (MKNK1): 35%
%Inh (MKNK2): 22%
%Inh (MLCK): 0%
%Inh (MLK1): 0%
%Inh (MLK2): 2%
%Inh (MLK3): 0%

Cl.Cl.c1ccc(-c2cc3ccncc3cc2OC2CCNCC2)cc1 [GSK1122999]
%Inh (MERTK): 46%
%Inh (MET): 0%
%Inh (MINK): 6%
%Inh (MKK7): 0%
%Inh (MKNK1): 29%
%Inh (MKNK2): 4%
%Inh (MLCK): 10%
%Inh (MLK1): 0%
%Inh (MLK2): 0%
%Inh (MLK3): 23%

Cl.c1ccc(Cn2ccc3cc(Nc4ncnc5ccccc45)ccc32)cc1 [GW275568]
%Inh (MERTK): 0%
%Inh (MET): 2%
%Inh (MINK): 12%
%Inh (MKK7): 7%
%Inh (MKNK1): 6%
%Inh (MKNK2): 12%
%Inh (MLCK): 0%
%Inh (MLK1): 0%
%Inh (MLK2): 0%
%Inh (MLK3): 13%

O=C(c1ccc(-c2cc(-c3c[nH]nc3-c3ccccn3)ccn2)cc1)N1CCCC1 [GW792479]
%Inh (MERTK): 0%
%Inh (MET): 23%
%Inh (MINK): 30%
%Inh (MKK7): 0%
%Inh (MKNK1): 0%
%Inh (MKNK2): 0%
%Inh (MLCK): 0%
%Inh (MLK1): 14%
%Inh (MLK2): 14%
%Inh (MLK3): 3%

Cc1ccc(NC(=O)c2cccc(C#N)c2)cc1-c1ccc(C(=O)Nc2ccncc2)cc1 [GSK1398463]
%Inh (MERTK): 0%
%Inh (MET): 0%
%Inh (MINK): 0%
%Inh (MKK7): 0%
%Inh (MKNK1): 0%
%Inh (MKNK2): 23%
%Inh (MLCK): 0%
%Inh (MLK1): 0%
%Inh (MLK2): 24%
%Inh (MLK3): 0%

Nc1nc(-c2ccc3c(N)n[nH]c3c2)cc(N2CCC[C@@H](C(=O)Nc3ccccc3)C2)n1.O=C(O)C(F)(F)F.O=C(O)C(F)(F)F [GSK2288359]
%Inh (MERTK): 0%
%Inh (MET): 0%
%Inh (MINK): 0%
%Inh (MKK7): 0%
%Inh (MKNK1): 11%
%Inh (MKNK2): 1%
%Inh (MLCK): 0%
%Inh (MLK1): 0%
%Inh (MLK2): 0%
%Inh (MLK3): 0%

COc1ccc(Nc2nccc(N3CCC(NC(=O)Nc4ccc5c(c4)OCO5)C3)n2)cc1 (stereo not shown) [GSK1379745]
%Inh (MERTK): 34%
%Inh (MET): 20%
%Inh (MINK): 3%
%Inh (MKK7): 24%
%Inh (MKNK1): 21%
%Inh (MKNK2): 6%
%Inh (MLCK): 31%
%Inh (MLK1): 6%
%Inh (MLK2): 19%
%Inh (MLK3): 38%

N#Cc1ccc(Oc2ccc(Nc3ncnc4cc[nH]c34)cc2Cl)cc1
%Inh (MERTK): 0%
%Inh (MET): 11%
%Inh (MINK): 31%
%Inh (MKK7): 0%
%Inh (MKNK1): 0%
%Inh (MKNK2): 20%
%Inh (MLCK): 8%
%Inh (MLK1): 0%
%Inh (MLK2): 0%
%Inh (MLK3): 0%
